# Measurements from PubChem BioAssay AID485294 (National Center for Advancing Translational Sciences (NCATS), 2010).
# Hit rate of the full screen: of about 370,000 compounds, about 150 (0.041%) were called active. Roughly 14% stayed inconclusive and do not appear here. The sample holds actives, similar compounds and a random draw of the others, so the mix is not that of the screen. Calls follow the shape of the dose curve; as a rule, active = well fitted inhibition curve with a large enough effect; inconclusive = small, poorly fitted or top-dose-only effect; inactive = flat fitted curve, though single readings scatter.
# Target: Beta-lactamase (Escherichia coli (strain K12)) (UniProt P00811)
# Assay: qHTS Inhibitors of AmpC Beta-Lactamase (assay with detergent); also: nearly all actives have a fitted effect of over 25% in size;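 as to activity change, negative = inhibition: 0% = no-compound wells and -100% = no-enzyme wells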
# Conditions: AmpC hydrolysis of nitrocefin, absorbance 480 nm, 0.01% Triton; series mostly up to 114 µM; activity change, negative = inhibition: at the top concentration
# Procedure: NIH Molecular Libraries Probe Production Network [MLPCN] NIH Chemical Genomics Center [NCGC] Assay Provider: Professor Brian Shoichet, UCSF Assay Overview: This aggregation profiling approach exploits the sensitivity of aggregate formation to detergent. Inhibition of b-lactamase is measured in the presence and absence of 0.01% Triton X-100. This particular assay had the prescence of 0.01% Triton X-100. See Pubchem assay "Promiscuous and Specific Inhibitors of AmpC Beta-Lactamase (assay without detergent)" for related screen. Compounds that inhibit only in the absence of detergent are considered likely promiscuous aggregators. A screen of 1,030 compounds was performed in Brian Shoichet's lab in 96-well format. AmpC activity was measured by following the absorbance at 480 nm. Nitrocefin is a chromogenic substrate: while nitrocefin is yellow (lmax 390 nm), the product of its hydrolysis is red (lmax 486 nm, 17,000 M-1). AmpC beta lactamase was provided by Shoichet Lab, UCSF.
# Buffer: 20 mM phosphate buffer, pH 7.0 Triton X-100: No Detergent screen: 0.0001%, Detergent screen: 0.01%. Reagents/Controls: Buffer in columns 3 and 4 as negative control (no enzyme). 5.3 nM AmpC in columns 1, 2, 5-48. Titration of UCSF compound 9 control (from 10 mM, then 1:2) pin-transferred to column 2. Column 1 is neutral (100% activity). Assay Steps: Six uL of reagents were dispensed to 1536-well Greiner black clear bottom plates. Compounds and controls (23 nL) were transferred via Kalypsys PinTool. The plates were incubated for 15 min at room temperature, and then 2 uL of 800 uM solution of nitrocefin was added to start the reaction. The plates were immediately transferred to and read every 20 seconds for 4 min on ViewLux (Perkin-Elmer) High-throughput CCD imager using 480 nm absorbance protocol. During dispense, reagent bottles were kept submerged into 4 deg C water bath. Keywords: NIH Roadmap, MLSCN, MLI, MLSMR, qHTS, NCGC, AmpC Beta-Lactamase, Aggregation
# Potency is read from the fitted curve at half-maximal effect.
# Beta-lactamase (Escherichia coli (strain K12)), sequence (P00811 whole entry, looked up): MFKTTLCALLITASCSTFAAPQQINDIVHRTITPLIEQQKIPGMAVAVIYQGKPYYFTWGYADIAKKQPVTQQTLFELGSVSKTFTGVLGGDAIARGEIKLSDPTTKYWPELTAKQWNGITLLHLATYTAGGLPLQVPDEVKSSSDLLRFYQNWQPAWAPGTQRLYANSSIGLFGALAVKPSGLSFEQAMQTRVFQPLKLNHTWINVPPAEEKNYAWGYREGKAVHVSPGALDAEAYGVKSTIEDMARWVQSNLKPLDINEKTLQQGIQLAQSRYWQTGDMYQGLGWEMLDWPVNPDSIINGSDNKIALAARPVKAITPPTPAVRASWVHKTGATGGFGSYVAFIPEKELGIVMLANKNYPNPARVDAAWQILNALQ
SMILES,"activity change, negative = inhibition",Potency
O=C(CCS(=O)(=O)c1ccccc1)N(Cc1cccnc1)c1nc2c(F)cccc2s1,1.34% (inactive),
O=C1OC(NC(=O)c2ccccc2)C(N2CCOCC2)=C1Cl (centres undefined),-0.396% (inactive),
CC1=C(C(=O)OCc2ccc(C)cc2)C(c2ccccc2Cl)CC(=O)N1 (centres undefined),-0.201% (inactive),
Cn1c(C(=O)Nc2cccc(C(F)(F)F)c2)cc2c(=O)n3ccccc3nc21,-1.95% (inactive),
COc1ccc(CCC(=O)NCCc2csc(-c3ccc(Cl)cc3)n2)cc1,2.64% (inactive),
Cc1oc2c(c1C(=O)Nc1ccc(F)c(F)c1)C1=NCCN1C=N2,29.2% (inactive),
CSc1ccc(C2C(C(=O)Nc3ccccc3)=C(C)Nc3nc4ccccc4n32)cc1 (centres undefined),-0.989% (inactive),
O=C(CN1C(=O)COc2ccc(S(=O)(=O)N3CCCCCC3)cc21)N1CCN(c2cccc(C(F)(F)F)c2)CC1,3.1% (inactive),
COc1ccc(-c2cccc(NS(=O)(=O)c3cc(C)c(OC)c(C)c3C)c2)nn1,11.2% (inactive),
Cc1cccc(N2CCN(C(=O)c3oc(=O)c4ccccc4c3-c3ccccc3)CC2)c1C,-1.7% (inactive),
COc1cc(NS(=O)(=O)c2ccc3c(c2)OCC(C(=O)N2CCCC2)O3)cc(OC)c1 (centres undefined),-1.24% (inactive),
CCCN(CCC)C(=O)C(Cc1ccccc1)NS(=O)(=O)c1ccc2c(c1)c(=O)n(C)c(=O)n2C (centres undefined),4.62% (inactive),
CC(C)Sc1nnc([C@H](Cc2ccccc2)NC(=O)OC(C)(C)C)o1,1.69% (inactive),
CCn1c(CN2CCC(C)CC2)nc2cc(NC(=O)c3ccccc3[N+](=O)[O-])ccc21,22.8% (inactive),
CC(C)(C)c1cc(CN2CCN(CCC#N)CC2)cc(C(C)(C)C)c1O,,35.5 µM (active)
COc1ccc(/C=C/c2nc(C#N)c(NCc3ccc(F)cc3)o2)cc1OC,-1.11% (inactive),
CC(C)c1cc(CN2CCOCC2)cc(C(C)C)c1O,1.24% (inactive),
COc1cc(NC(=O)c2noc3c2CSc2ccccc2-3)cc(OC)c1OC,22.2% (inactive),
COc1ccc(CCNc2ncnc3onc(-c4ccc(Cl)cc4)c23)c(OC)c1,9.52% (inactive),
CCC(=O)Nc1ccc2nc(SCC(=O)N3CCc4ccccc43)sc2c1,17% (inactive),
COc1cc(-c2cc3n(C)c(C)c(CCC(=O)Nc4ccc(F)cc4)c(=O)n3n2)cc(OC)c1OC,-3.72% (inactive),
Cc1ccc(-c2cn3c(n2)sc2cc(C(=O)NCc4cccs4)ccc23)c(C)c1,13.4% (inactive),
Cc1ccc(C)c(S(=O)(=O)c2nnn3c2nc(N2CCOCC2)c2sccc23)c1,9.64% (inactive),
COc1ccc(N2C(=O)CSC23C(=O)N(Cc2cccc(F)c2)c2ccccc23)cc1Cl (centres undefined),20.8% (inactive),

SMILES,"activity change, negative = inhibition",Potency
Cc1nnc(N2CCCC(C(=O)NCCN(C)C)C2)c2nn(-c3ccccc3)c(C)c12 (centres undefined),1.73% (inactive),
CCOC(=O)c1ccc(NC(=O)C2CCN(S(=O)(=O)c3ccc4c(c3)CCCC(=O)N4)CC2)cc1,-0.957% (inactive),
CCc1ccc(N2C(=O)CN(S(=O)(=O)CC)CC2(C)C(=O)NC2CCCCC2)cc1 (centres undefined),-6.84% (inactive),
O=C(Nc1ccc(O)c(-c2nc3ccccc3o2)c1)c1ccc(-c2cccc(Cl)c2)o1,15.3% (inactive),
Cc1cccc(-n2ncc(C(=O)N3CCN(c4ccc(Cl)cc4)CC3)c2C2CCN(C(=O)OC(C)(C)C)CC2)c1,22.4% (inactive),
N#Cc1cccc(CN2CCC(=O)N(CCO)CC2)c1,-1.68% (inactive),
Cc1cc(Nc2cccc(C(F)(F)F)c2)nc2ccc(NC(=O)c3ccc(=O)[nH]c3)cc12,1.63% (inactive),
O=S(=O)(NCC(c1ccccc1)N1CCc2ccccc21)c1ccccc1 (centres undefined),-1.77% (inactive),
Cc1ccc2c(=O)c(C(=O)c3ccc(Cl)cc3)cn(CC(=O)NC3CCCCC3)c2n1,18.9% (inactive),
CCOC(=O)c1c(C)[nH]c(CCC(=O)NCCCN2CCN(c3cc(C)ccc3C)CC2)c1C,-1.88% (inactive),
CN1C(=O)/C(=N/OC(=O)c2ccccc2Br)c2ccccc21,,35.5 µM (active)
COC(=O)c1c(NC(=O)c2cc(=O)c3c(C)cc(C)cc3o2)sc2c1CCCC2,10.8% (inactive),
CCn1c(C(=O)Nc2cc(Cl)ccc2C)cc2sc(Cl)cc21,16.5% (inactive),
O=C(CSc1nnc(-c2ccccc2F)o1)Nc1cccc(C(F)(F)F)c1,-2.35% (inactive),
CCS(=O)(=O)N1CCc2cc(C(=O)NCc3ccc(OC)cc3)ccc21,21.8% (inactive),
O=C(COc1ccccc1)NCc1ccc2c(c1)CCN2C(=O)c1ccc(F)cc1,6.72% (inactive),
CCc1ccc(NC(=O)c2cnc3c(-c4ccccc4)c(C)nn3c2C)cc1,6.28% (inactive),
Cc1c(NC(=O)Nc2ccc(F)c(Cl)c2)c(=O)n(-c2ccccc2)n1C,10.1% (inactive),
COc1ccc(-c2nnc(SCC(=O)Nc3ccccc3C)o2)cc1OC,24.4% (inactive),
COc1ccc2c(c1)c(N1CCCC1=O)c(C(=O)Nc1ccccc1C(F)(F)F)n2C,14.7% (inactive),
COc1ccc(-c2nc(C)c(CCNC(=O)c3ccc(C(F)(F)F)cc3)s2)cc1OC,5.88% (inactive),
CCCCN(CC)CCCNC(=O)Cn1ncc2c([nH]c3ccc(C)cc32)c1=O,2.61% (inactive),
CCOC(=O)c1c(S(=O)(=O)N2CCC(C(=O)NCc3ccccc3OC)CC2)c(C)n(C)c1C,6.8% (inactive),
CSc1nc(=O)c2c(n1C)NC(=O)CC2c1ccccc1OC(C)C (centres undefined),5.75% (inactive),

SMILES,"activity change, negative = inhibition",Potency
Cc1ccc(NC(=O)Cc2ccc(NC(=O)N3CCCCc4ccccc43)cc2)cc1,3.85% (inactive),
COC(=O)CN1C(=O)CSc2ccc(S(=O)(=O)Nc3cc(C)ccc3C)cc21,-2.29% (inactive),
O=C(COc1ccccc1)OCc1cc(=O)n2nc(-c3cccs3)sc2n1,-3.28% (inactive),
CCCCN(CC)CCCNC(=O)c1nn(C)c2c1CS(=O)(=O)c1ccccc1-2,17.6% (inactive),
CCC(CC)c1nn2cc(-c3ccccc3)nc2s1,6.01% (inactive),
CCOC(=O)c1c(C)oc2nc(C)nc(N3CCN(c4ccc(OC)cc4)CC3)c12,13.8% (inactive),
O=S(=O)(c1ccc2nc(NCc3ccccc3Cl)ccc2c1)N1CCCCC1,-1.11% (inactive),
O=C(CC(NCc1cccnc1)C(=O)O)Nc1ccc(O)cc1 (centres undefined),18.5% (inactive),
Cc1ccc(CNC(=O)CCc2c(C)nn(-c3ccc(N4CCCC4)nn3)c2C)cc1,9.01% (inactive),
CC1CCCN(c2cc3c(cc2F)c(=O)c(S(=O)(=O)c2cccc(Cl)c2)cn3Cc2ccccc2)C1 (centres undefined),0.274% (inactive),
COc1ccc(-c2nc3ccccc3s2)cc1NC(=O)COc1ccccc1C,1.82% (inactive),
CCn1c2ccccc2c2nnc(N3CCN(c4cc(C)ccc4C)CC3)nc21,21% (inactive),
Cc1ccc(N(C(=O)CNC(=O)c2ccco2)C(C(=O)NC2CCCC2)c2ccncc2)cc1 (centres undefined),,14.1 µM (active)
CCc1cc2c(cc3c(=O)n(CC(=O)NCCc4ccc(OC)c(OC)c4)ncn32)s1,3.6% (inactive),
Cc1c(-c2nc(-c3ccc4c(c3)OCO4)no2)nnn1-c1ccc(Br)cc1F,3.22% (inactive),
O=C(c1cccs1)c1cn(CCOc2ccc(Cl)cc2)c2ccccc12,-3.12% (inactive),
Cc1ccccc1OCc1ccc(-c2nc(C#N)c(N3CCCCC3)o2)o1,0.568% (inactive),
Cn1cc(C(=O)NCc2ccccc2F)cn1,-0.872% (inactive),
COc1ccc(Cn2ccnc2SCC(=O)Nc2ccc3c(c2)OCO3)cc1,5.64% (inactive),
CCN(CCCNC(=O)c1ccc(Sc2ccc(C)cc2)c(NC(C)=O)c1)c1cccc(C)c1,11% (inactive),
COc1ccc(NS(=O)(=O)c2ccc(N3CCOCC3)c(NC(=O)c3ccccc3Br)c2)cc1,-2.02% (inactive),
CC1CCCN(Cc2c(O)ccc3c(=O)c(Oc4ccc(C(C)(C)C)cc4)c(C(F)(F)F)oc23)C1 (centres undefined),-1.79% (inactive),
CCCCOc1ccc(CN2C(=O)C(=O)c3cc(Br)cc(C)c32)cc1OC,13.6% (inactive),
CCOc1ccc(-c2cc3nc(C4CCN(C(=O)OC(C)(C)C)CC4)c(C(=O)Nc4ccc(C(=O)OC)cc4)cn3n2)cc1,-0.405% (inactive),

SMILES,"activity change, negative = inhibition",Potency
CC(C)c1ccc(C2CC(=O)N3CN(C4CCCCC4)CSC3=C2C#N)cc1 (centres undefined),-6.41% (inactive),
COc1ccc2c(c1)c(=O)c(C(=O)c1ccccc1)cn2CC(=O)Nc1ccc2c(c1)OCCO2,-6.8% (inactive),
CCOc1ccc(CNC(=O)CCc2c(C)nn(-c3ccc(N4CCCCC4)nn3)c2C)cc1,21.5% (inactive),
O=C(Cn1c(-c2cccs2)cc2ccccc21)NCCc1ccc(Cl)cc1,0.161% (inactive),
O=C1OC(OC(=O)c2ccccc2Br)C(N2CCOCC2)=C1Cl (centres undefined),,10 µM (active)
Cc1csc2nc(COC(=O)c3ccccc3NC(=O)c3ccccc3Cl)cc(=O)n12,-0.932% (inactive),
CCOc1cccc(NC(=O)CSc2ncc(-c3ccc(Cl)cc3)[nH]2)c1,14.7% (inactive),
COc1ccc(Cl)cc1-n1c(CCC(=O)O)ccc1-c1ccc(C)cc1,3.97% (inactive),
Cc1ccc(S(=O)(=O)N2CCc3cc(C(=O)Nc4ccc(Cl)cc4C)ccc32)cc1,18.7% (inactive),
Clc1ccc(CSc2nncn3c2cc2occc23)cc1,-10.9% (inactive),
COCCn1c(CCC(=O)Nc2cc(C)ccc2C)nc2cccnc21,17.5% (inactive),
Cc1ccc(-c2cnc(NCc3ccc(C(C)C)cc3)n2C)cc1,1.02% (inactive),
O=C(Nc1c(C(=O)N2CCN(c3ccc(F)cc3)CC2)oc2ccccc12)c1ccco1,6.2% (inactive),
CC1=C(c2ccc(C)cc2)S(=O)(=O)NC1=NCCCN1CCN(c2cc(C)ccc2C)CC1,19.9% (inactive),
CCOc1ccc(C(NC(=O)c2cc(OC)c(OC)c(OC)c2)c2cc(Cl)c3cccnc3c2O)cc1 (centres undefined),-6.18% (inactive),
COCCCNC(=O)c1c(NC(=O)c2cc(=O)c3cc(C)c(C)cc3o2)sc2c1CCCC2,3.2% (inactive),
O=P(O)(CN1CCCCCC1)C1Cc2ccccc2C1,,50.1 µM (active)
O=C(COc1ccccc1F)Nc1ccc(C(=O)OCc2cc(=O)n3nc(C4CC4)sc3n2)cc1,2.62% (inactive),
CCCNC(=O)CCC(=O)N1Cc2ccccc2Oc2ncccc21,26.6% (inactive),
CCOc1cc(CNC(=O)c2sc3ncnc(N(C)C4CCCCC4)c3c2C)ccc1OC,-0.364% (inactive),
COc1ccc(N2CCN(C(=O)C3CCCN(C(=O)c4cc5sccc5n4C)C3)CC2)cc1 (centres undefined),-0.711% (inactive),
Cc1ccc2nc(-c3ccc(C)c(NC(=O)Cc4ccccc4)c3)oc2c1,10.6% (inactive),
